Screening results as filed in PubChem BioAssay.
Shiga toxin inh: Shiga toxin inhibition; hit rate 9.2% among 290,000; Vero cells, Shiga toxin protein synthesis inhibition reporter; AID 2315; inhibition, % at 38.7 µM; in the data active = inhibition mostly above about 28%, no sharp cut-off; inactive = mostly below about 43%; also: 0% is about no effect
Giardia FBPA inh-1: Giardia lamblia aldolase inhibition | hit rate 0.71% among 290,000 | purified Giardia FBPA | Potency, µM (series often up to 59.6 µM), inactives show at the highest dose activity, negative = inhibition, most hits filed as inhibitors | AID 2451; also: potency is read from the fitted curve at half-maximal effect; % is scaled to controls: 0 for no effect and ±100 for the full control effect; nearly all actives have a fitted effect of over 55% in size
Target sequence (A8B2U2 whole entry, looked up): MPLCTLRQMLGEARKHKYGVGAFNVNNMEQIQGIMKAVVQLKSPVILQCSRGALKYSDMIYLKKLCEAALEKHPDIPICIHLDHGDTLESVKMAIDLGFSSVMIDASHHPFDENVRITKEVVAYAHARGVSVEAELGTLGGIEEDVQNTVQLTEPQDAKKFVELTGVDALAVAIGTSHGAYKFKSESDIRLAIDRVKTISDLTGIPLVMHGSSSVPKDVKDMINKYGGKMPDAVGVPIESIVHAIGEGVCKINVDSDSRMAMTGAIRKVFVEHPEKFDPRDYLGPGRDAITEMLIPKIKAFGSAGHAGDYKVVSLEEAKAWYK
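40 nM FBPA preincubated 10 min at RT with compound (up to 57.5 uM final), then substrate plus GAPDH/TPI/NAD/arsenate coupling and diaphorase/resazurin added. Fluorescence read after 20 min at RT, 525/598 nm.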
RE007 growth inh: less growth of the S. pombe RE007 Vpr strain. Potency, µM (series often up to 92.2 µM), for the others: at the top dose activity change, negative = less growth, most hits filed as inhibitors. S. pombe RE007 Vpr strain, BacTiter-Glo ATP luminescence, 24 h. hit rate 0.21% among 360,000; active = well fitted falling curve with a large enough effect; inconclusive = small, poorly fitted or top-dose-only effect; inactive = no such curve, though single readings can be large or run the other way; also: potency is read from the fitted curve at half-maximal effect; % is scaled to controls: 0 for no effect and ±100 for the full control effect; nearly all actives have a fitted effect of over 50% in size
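Fission yeast strain RE007, carrying one chromosomally integrated HIV-1 vpr copy, was seeded at OD 0.01 in PMG+AL medium with 23 nL pinned compound. After 24 h at 30 °C and 99% humidity, viability was read by BacTiter-Glo luminescence.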
LmPK inh: LmPK (Leishmania mexicana) enzyme inhibition | Potency, µM (highest dose often 57.5 µM), for the others: top-dose activity change, negative = inhibition, usual class: inhibitors | purified LmPK, Kinase-Glo ATP luminescence, 1 h | hit rate 0.37% among 290,000; also: potency is read from the fitted curve at half-maximal effect; % is scaled to controls: 0 for no effect and ±100 for the full control effect
Target sequence (Q27686 whole entry, looked up): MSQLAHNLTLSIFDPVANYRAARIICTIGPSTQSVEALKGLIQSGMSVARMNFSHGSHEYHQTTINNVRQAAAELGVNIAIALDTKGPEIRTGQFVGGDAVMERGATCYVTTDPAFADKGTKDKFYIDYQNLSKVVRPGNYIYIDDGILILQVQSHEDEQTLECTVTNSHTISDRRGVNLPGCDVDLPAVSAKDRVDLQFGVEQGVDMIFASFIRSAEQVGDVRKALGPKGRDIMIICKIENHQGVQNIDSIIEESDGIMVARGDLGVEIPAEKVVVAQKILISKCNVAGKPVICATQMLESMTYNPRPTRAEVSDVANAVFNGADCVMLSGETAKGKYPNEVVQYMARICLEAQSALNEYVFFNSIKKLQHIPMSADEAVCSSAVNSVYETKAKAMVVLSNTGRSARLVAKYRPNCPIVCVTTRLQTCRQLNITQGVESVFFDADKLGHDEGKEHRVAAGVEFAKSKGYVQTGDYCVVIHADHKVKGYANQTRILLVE
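Pyruvate kinase activity monitored as ATP production (luciferase luminescence). Conditions: 0.1 nM enzyme, 0.5 mM PEP, 0.1 mM ADP, 1 h, RT; normalized against uninhibited and no-enzyme wells.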
TbPYK inhibitor: inhibitors of Trypanosoma brucei pyruvate kinase. Q57TT1. TbPYK enzyme, Kinase-Glo Plus ATP luminescence, 45 min. Potency, µM (doses to about 76.8 µM), for inactives: top-dose activity, negative = inhibition, usual class: inhibitors. hit rate 0.12% among 410,000; also: potency is read from the fitted curve at half-maximal effect; % is scaled to controls: 0 for no effect and ±100 for the full control effect; nearly all actives have a fitted effect of over 50% in size
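In this concentration-response screen, enzyme-free wells defined baseline while DMSO plates tracked drift. Each reaction combined TbPYK, substrate, compound and 130 uM ADP for 45 min at room temperature. Kinase-Glo Plus luminescence gave the signal.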
CHX counter-1: counter-screen hit for Shiga toxin inhibitors, cycloheximide | cell reporter, cycloheximide protein synthesis inhibition counterscreen | max response, % | hit rate 12% among 300,000 | AID 2314; in the data active = max response mostly above about 13%, no sharp cut-off; inactive = mostly below about 14%; also: read at 38.3 µM for the half of the compounds with a filed dose; 0% is about no effect
CHX counter-2: protein synthesis counter-screen activity for Shiga toxin hits. shares compounds with Shiga toxin inh. hit rate 3% among 510. Cycloheximide counterscreen, protein synthesis reporter, Shiga toxin assay. Potency, µM (highest dose often 38.3 µM), without a hit: top-dose activity (activation), usual class: activators; calls by dose curve; also: potency is read from the fitted curve at half-maximal effect; 0% is about no effect
Giardia growth: blocks growth of Giardia lamblia trophozoites. shares compounds with Giardia FBPA inh-1. Giardia lamblia trophozoite growth inhibition. Potency, µM (top dose mostly 57.5 µM), for the others: top-dose activity change, negative = inhibition, hits mostly inhibitors. hit rate 5% among 1,500. AID 2785;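 also: potency is read from the fitted curve at half-maximal effect; trophozoites exposed to compound for 48 h at 37 °C; % is scaled to controls: 0 for no effect and ±100 for the full control effect; nearly all actives have a fitted effect of over 70% in size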
Mammalian tox: mammalian cytotoxicity of Giardia aldolase inhibitor hits; Potency, µM (doses to about 57.5 µM), inactives show at the highest dose viability change, negative = toxicity, usual class: inhibitors; mammalian cell viability counter-screen, qHTS; shares compounds with Giardia FBPA inh-1; hit rate 4% among 1,500;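 also: Chinese hamster ovary cells used as mammalian cytotoxicity surrogate; viability measured as cellular ATP by luminescence; potency is read from the fitted curve at half-maximal effect; compound exposure lasted 48 h before reading; % is scaled to controls: 0 for no effect and ±100 for the full control effect; nearly all actives have a fitted effect of over 60% in size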
Giardia FBPA inh-2: confirmation of Giardia fructose-bisphosphate aldolase inhibitors. shares compounds with Giardia FBPA inh-1. purified Giardia aldolase enzyme activity, qHTS. hit rate 5% among 1,500. Potency, µM (top dose mostly 57.5 µM), for inactives: at the highest dose activity change, negative = inhibition, most hits filed as inhibitors. AID 2787; also: potency is read from the fitted curve at half-maximal effect; % is scaled to controls: 0 for no effect and ±100 for the full control effect; nearly all actives have a fitted effect of over 45% in size
Rabbit FBPA inh: blocks rabbit muscle aldolase in Giardia aldolase selectivity test. shares compounds with Giardia FBPA inh-1. Rabbit muscle FBPA enzyme inhibition, selectivity counter-screen. Potency, µM (top dose mostly 57.5 µM), for inactives: top-dose activity, negative = inhibition, most hits filed as inhibitors. hit rate 4% among 1,500; also: potency is read from the fitted curve at half-maximal effect; % is scaled to controls: 0 for no effect and ±100 for the full control effect; nearly all actives have a fitted effect of over 60% in size
GAPDH counter: GAPDH inhibition flagged for Giardia aldolase hits | shares compounds with Giardia FBPA inh-1 | GAPDH coupling enzyme counterscreen, biochemical, qHTS | Potency, µM (titrated, usually from 57.5 µM), for the others: at the top dose activity change, negative = inhibition, hits mostly inhibitors | hit rate 6% among 1,500 | AID 2795; also: potency is read from the fitted curve at half-maximal effect; % is scaled to controls: 0 for no effect and ±100 for the full control effect; nearly all actives have a fitted effect of over 55% in size
The depositor's hits bear a star; ! = not active in a repeat; [ ] = remark or other dose. Shown is part of a subset that was picked to be rich in hits. Unless noted, calls follow the shape of the dose curve; as a rule, active = well fitted curve in the direction sought with a large enough effect; inconclusive = small, poorly fitted or top-dose-only effect, or another doubt; inactive = no such curve, though single readings can be large; an effect the other way counts as inactive or inconclusive.

Screening O=C(NCCOc1ccc(Cl)cc1)c1ccc2c(c1)OCCO2 returned RE007 growth inh 10% and TbPYK inhibitor -7%.
`Cn1c(=O)c2c(SCC(=O)Nc3ccccc3C(F)(F)F)nc(C3CCCC3)nc2n(C)c1=O` gave TbPYK inhibitor -2%.
Screening O=[N+]([O-])c1ccc(N2CCCCC2)cc1NCCOc1ccccc1 returned Shiga toxin inh -3, Giardia FBPA inh-1 3%, RE007 growth inh -7%, LmPK inh 0%, TbPYK inhibitor -3% and CHX counter-1 -2.
Screening Cc1ccc(NC(=O)CN(C)C(=O)COc2cccc3cccnc23)cc1 returned Shiga toxin inh -8, Giardia FBPA inh-1 11µM*, RE007 growth inh 8%, LmPK inh 0%, TbPYK inhibitor -3%, CHX counter-1 3, Giardia growth -37%, Mammalian tox 6%, Giardia FBPA inh-2 13µM*, Rabbit FBPA inh inconclusive and GAPDH counter inconclusive.
Screening Cc1nc(N2CCN(C(=O)c3ccco3)CC2)nc2c1C(=O)CCC2 returned Shiga toxin inh 36*, RE007 growth inh 16%, LmPK inh -14%, TbPYK inhibitor 1%, CHX counter-1 15 and CHX counter-2 inconclusive.
For COCCn1c(=O)c(-c2ccccc2)nc2cnc(Oc3ccccc3)nc21 the results were Giardia FBPA inh-1 -6% and TbPYK inhibitor 4%.
`O=C(COCc1cc(-c2ccc3c(c2)OCO3)on1)N1CCN(c2ccccc2)CC1` gave Shiga toxin inh 40*, RE007 growth inh -20%, LmPK inh -4%, TbPYK inhibitor -1%, CHX counter-1 7 and CHX counter-2 1%.
Screening COc1ccc(C2CC(=O)N3CN(Cc4ccco4)CSC3=C2C#N)cc1 (stereo unspecified) returned Shiga toxin inh 31, Giardia FBPA inh-1 inconclusive, RE007 growth inh -7%, LmPK inh -1%, TbPYK inhibitor inconclusive and CHX counter-1 3.
COc1ccc(CCNC(=O)c2nnn(-c3ccccc3OC)c2N)cc1OC was read as Shiga toxin inh -2, Giardia FBPA inh-1 -1%, RE007 growth inh 11%, LmPK inh 0%, TbPYK inhibitor -6% and CHX counter-1 -2.
For O=C(O)c1ccn(Cn2cnc3ccccc32)n1 the results were Shiga toxin inh 27*, Giardia FBPA inh-1 -7%, RE007 growth inh -1%, LmPK inh 2%, TbPYK inhibitor -4%, CHX counter-1 7 and CHX counter-2 -1%.
`Cc1c(C(=O)Nc2ccc(-c3nnc4n3CCCCC4)cc2)oc2ccc(Br)cc12` gave Shiga toxin inh 14*, Giardia FBPA inh-1 -4%, RE007 growth inh -14%, LmPK inh -1%, TbPYK inhibitor -6%, CHX counter-1 -4 and CHX counter-2 inconclusive.
NC(=O)C1CCN(CC(=O)Nc2nccs2)CC1 was read as Giardia FBPA inh-1 3.5µM*, RE007 growth inh -9%, LmPK inh 0%, TbPYK inhibitor 5%, CHX counter-1 -2, Giardia growth inconclusive, Mammalian tox -6%, Giardia FBPA inh-2 -25%, Rabbit FBPA inh 1% and GAPDH counter 14%.
Screening Cc1cccc(NC(=O)C2CCCC2)c1 returned Shiga toxin inh 36*, Giardia FBPA inh-1 -3%, RE007 growth inh 11%, LmPK inh 5%, TbPYK inhibitor 2%, CHX counter-1 -3 and CHX counter-2 3%.
For N#Cc1ccc(N=c2ssnc2Cl)cc1 the results were Shiga toxin inh 28*, Giardia FBPA inh-1 16µM*, RE007 growth inh 35µM*!, LmPK inh -2%, TbPYK inhibitor 14µM*, CHX counter-1 2, CHX counter-2 0%, Giardia growth -8%, Mammalian tox -12%, Giardia FBPA inh-2 -23%, Rabbit FBPA inh 40µM* and GAPDH counter 11%.
For O=S(=O)(NCc1ccc(Cl)cc1)c1ccc2[nH]c3c(c2c1)CCCC3 the results were TbPYK inhibitor 0%.
Screening CCn1c(SCC(=O)Nc2cc(C)on2)nnc1-c1cccc(C)c1 returned Shiga toxin inh 93*, Giardia FBPA inh-1 -3%, RE007 growth inh -2%, LmPK inh 3%, TbPYK inhibitor -11%, CHX counter-1 1 and CHX counter-2 -5%.
`CCC(Nc1ccc(-c2nc(-c3ccco3)no2)cc1[N+](=O)[O-])c1ccccc1` (stereo unspecified) gave TbPYK inhibitor -4%.
`C=CCn1c(COc2cccc3ccc(C)nc23)nnc1SCC(=O)O` gave Shiga toxin inh 11, Giardia FBPA inh-1 14µM*, RE007 growth inh 13%, LmPK inh -6%, TbPYK inhibitor 0%, CHX counter-1 -2, Giardia growth -19%, Mammalian tox 9%, Giardia FBPA inh-2 -6%, Rabbit FBPA inh 4% and GAPDH counter 2%.
`O=C(CCOc1ccccc1)Nc1ccnn1C1CCN(CCc2ccccc2)CC1` gave Shiga toxin inh -8, Giardia FBPA inh-1 -3%, RE007 growth inh -1%, LmPK inh -9%, TbPYK inhibitor 5% and CHX counter-1 -7.
For O=C1C(Cl)=C(Nc2ccccc2)C(=O)c2ccccc21 the results were Shiga toxin inh 69*, Giardia FBPA inh-1 inconclusive, RE007 growth inh 6%, LmPK inh -3%, TbPYK inhibitor -3%, CHX counter-1 9 and CHX counter-2 inconclusive.
